# Data reported in PubChem BioAssay (NCATS).
# Inconclusive results are not listed. Calls of active or inactive are those of the source. The call rests on the fitted dose curve; in most records, active means well fitted cell-killing curve with a large enough effect; inconclusive means small, poorly fitted or top-dose-only effect; inactive means no such curve, though single readings can be large or run the other way.
# Experiment: Quantitative High-Throughput drug screen in 47 multiple myeloma cell lines against the NCATS MIPE library collection: NCIH929_DSMZ cell viability assay (AID 1918978); further: nearly all actives have a fitted effect of over 35% in size
# Details: NCI-H929 myeloma viability, CellTiter-Glo ATP, 48 h; series mostly up to 45.8 µM; viability, % of control: at the top concentration
# Method in brief: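 500 cells/well; MIPE 4.0 drugs pin-transferred; 48 h, 37C, 5% CO2. CellTiter-Glo, 5 min RT, luminescence. Controls: DMSO 100%, media 0%.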
# Potency means the concentration at half of the fitted maximal effect.
Structure (SMILES),"viability, % of control",Potency
CCC(c1ccc(O)cc1)C(CC)c1ccc(O)cc1 (stereo not drawn),119% (inactive),–
CN1CCN(c2ncc(-c3cc(Cl)cc(Cl)c3Cl)c(N)n2)CC1,–,23.5 µM (active)
O=C(O)CCC=CCC[C@@H]1[C@H](N2CCCCC2)[C@@H](O)C[C@@H]1OCc1ccc(-c2ccccc2)cc1,127% (inactive),–
COc1cc(N2CCN(C)CC2)ccc1Nc1nc(N)c(C(=O)c2c(Cl)cccc2Cl)s1,112% (inactive),–
CN(CC=CC#CC(C)(C)C)Cc1cccc2ccccc12,89.4% (inactive),–
C#CCN(C)CC1=Cc2ccccc2Oc2ccccc21,81.9% (inactive),–
CC1=C(CC(=O)O)c2cc(F)ccc2C1=Cc1ccc(S(C)=O)cc1 (stereo not drawn),–,1.05 µM (active)
CN[C@@H]1[C@@H](O)[C@@H](O[C@@H]2[C@@H](O)[C@H](O[C@H]3O[C@H](CN)[C@@H](O)[C@H](O)[C@@H]3O)[C@@H](N)C[C@@H]2NC(=O)[C@@H](O)CN)OC[C@]1(C)O,94.9% (inactive),–
COc1cc(Nc2nc3ccccc3nc2NS(=O)(=O)c2ccc(NC(=O)c3ccc(C)c(OC)c3)cc2)cc(OC)c1,–,14.8 µM (active)
Cc1ccc(C(=O)N(CCCN)[C@@H](c2oc3cc(Cl)ccc3c(=O)c2Cc2ccccc2)C(C)C)cc1,–,8.33 µM (active)
CCCCC(F)(F)[C@@]1(O)CC[C@H]2[C@H](CC(=O)[C@@H]2CCCCCCC(=O)O)O1,106% (inactive),–
C[C@@]1(c2cc(-c3cncnc3)c(F)cc2F)CCSC(N)=N1,–,2.96 µM (active)
CCCCn1c(=O)n(Cc2ccccc2F)c(=O)c2[nH]c(Cc3ccc(NC(C)=O)cc3)nc21,76.2% (inactive),–
C[C@@H](O)[C@H]1C(=O)N2C(C(=O)OCOC(=O)C(C)(C)C)=C(SC3CN(C4=NCCS4)C3)[C@H](C)[C@H]12,89.5% (inactive),–
O[C@@H](COc1cccc2ncccc12)CN1CCN(C2c3ccccc3[C@@H]3[C@H](c4ccccc42)C3(F)F)CC1 (stereo partly drawn),–,11.8 µM (active)
Nc1ccn([C@@H]2O[C@H](CO)[C@@H](O)[C@H]2O)c(=O)n1,80.8% (inactive),–
O=C(O)Cc1cccc(OCCCN(Cc2cccc(C(F)(F)F)c2Cl)CC(c2ccccc2)c2ccccc2)c1,–,18.7 µM (active)
CC1=C(C(=O)Nc2cc3cn[nH]c3cc2F)C(c2ccc(C(F)(F)F)cc2)CC(=O)N1 (stereo not drawn),99.2% (inactive),–
CCC(=C(CC)c1ccc(O)cc1)c1ccc(O)cc1,–,16.6 µM (active)
CC(C)(C)c1[nH]cnc1C=c1[nH]c(=O)c(=Cc2ccccc2)[nH]c1=O,–,0.0215 µM (active)
Cc1ccc2c(c1)C(=O)[C@]1(O)CCN(c3ccccc3)C1=N2,98.3% (inactive),–
COc1ccnc(CS(=O)c2nc3ccc(OC(F)F)cc3[nH]2)c1OC (stereo not drawn),–,18.7 µM (active)
CN(C)CCOc1cc(-c2cn[nH]c2)ccc1NC(=O)C1COc2ccccc2O1 (stereo not drawn),–,18.7 µM (active)
